From PubChem BioAssay (NCI) come the findings set out here.

Values joined by “and” are separate entries in the source; they are usually repeats but may differ in a detail not shown here. Equal entries are not always repeated. This is part of a sample that, as a whole, favours compounds with a hit. Of some 83,000 tested, about 20% had one in any assay.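 The test compound was applied at a single concentration to cells in 96-well plates for 48 hours, and percent growth was recorded.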 Active and inactive are the calls of the source.

The test system of the first assay is HL-60(TB) leukemia. In words: NCI-60 one-dose screen, 48 h (100 = growth as untreated, 0 = no growth, -100 = all killed). To be noted: 10 µM. The procedure: Growth inhibition of the HL-60(TB) human tumor cell line is measured as a screen for anti-cancer activity. Cells are grown in 96 well plates and exposed to the test compound for 48 hours. Compounds are tested at a single concentration, which is 10^-5 M for most compounds. The reported endpoint is percent growth (GI% or GIPRCNT), where numbers from 0 - 100% represent growth inhibition, and numbers from -100% - 0 represent cell death. For example, a value of 40 represents 60% growth inhibition. A value of 0 means no net growth occurred over the course of the experiment. A value of -40 indicates 40% of cells at the beginning of the experiment died by the end of the experiment. A value of -100 means all cells are dead at the end of the experiment.
NCI-60 Human Tumor Cell Lines Screen was performed using the standard one-dose NCI protocol, which is described in more detail at https://dtp.cancer.gov/discovery_development/nci-60/default.htm.
Compounds with GIPRCNT values below 10 were considered active. Activity score was based on GIPRCNT using the following formula: […]
Score is 0 for GIPRCNT values of 100 or above, 50 for GIPRCNT values of 0, and 100 for GIPRCNT values of -100.
`CC(=O)/C=C/c1ccc(N(CCO)Cc2ccc(C(C)(C)C)cc2)cc1`: the growth is 69.6% (inactive).

The same assay, now with this note: 10 µM unless noted.
As for `CC/C=C\C[C@H]1C/C=C2/C(=O)C=C[C@@H]2C/C=C\CCCC(=O)O1`, the growth is -27.2% (active).
`CN(c1cc2ncc(=O)[nH]c2cc1NC(N)=NCc1ccc(Cl)cc1)C1CCCCC1`: the growth is 52.9% (inactive).
On to `O=C1C=CC(=O)N1c1ccccn1`, for which the growth was 55.7% (inactive).
With `CCCOC(=O)C1c2cc3c(cc2CC(C)C1C(=O)OCCC)OCO3` (stereo not given), the growth was 111% (inactive).
Same read-out and setting: the result for `COc1ccc(-c2cnnn2-c2nonc2-n2cccc2)cc1OC` reads 11% (inactive).
Regarding `O=C1OC(=O)C2C3CC(c4ccccc43)C12` (stereo not given), the growth is 112% (inactive).
Regarding `CCCCOc1nc2ccccc2cc1/C=C/c1cc(/C=C/c2cc3ccccc3nc2OCCCC)n(-c2ccccc2)n1`, the growth was 97.5% (inactive).
Take `CN1CCN(Cc2ccc(NC(=O)c3ccc(C#N)c(C#Cc4cnc(N)c5ncccc45)c3)cc2C(F)(F)F)CC1`: the growth was 60.8% (inactive).
`COc1ccc(/C=C(/C#N)n2nnc3cccc(F)c32)cc1`: the growth was -9.75% (active).
Consider `c1cc(CNCCNCc2ccncc2)ccn1`, for which the growth was 75.8% (inactive).
For `CCOC(=O)c1cc2c(n1Cc1ccccc1OC)-c1oncc1CCC2`, the growth was 14.4% (inactive).
As for `COc1ccc(C(=O)c2cc(C)c(OC)c(C)c2)c(OC)c1O`, the growth is -25.8% (active).
As for `COc1ccc(C(O)c2cc3c(N)c(C(=O)Nc4ccccc4)sc3nc2C)cc1` (stereo not given), the growth is -68.5% (active).
For `Cc1cn(-c2cc(NC(=O)c3cncc(C#Cc4cnc(N)c5ncccc45)c3)cc(C(F)(F)F)c2)cn1`, the growth is 18.7% (inactive).
For the molecule `Cc1ccc(S(=O)(=O)Nc2sccc2-c2nc(-c3ccccc3)no2)cc1`, the growth was 105% (inactive).
For `Clc1cc(Cl)cc(-c2ccc(-c3ccc(/C=N/NC4=NCCN4)cc3)s2)c1`, the growth was 19.6% (inactive).
Turning to `Cc1ccc(NC(=O)c2ccc(CN3CCN(C)CC3)cc2)cc1Nc1nccc(-c2cccnc2)n1`, the growth was 107% (inactive) and 89.8% (inactive).
Consider `CCOC(=O)c1cn2ncnc(Oc3ccc(NC(=O)NC4CCCCC4)c(Cl)c3)c2c1C`, for which the growth is 70.9% (inactive).
With `C[C@H](NC(=O)[C@@H](C)N)[C@H](Oc1ccc2c(cnn2-c2ccc(F)cc2)c1)c1ccc2c(c1)OCCO2`, the growth is 25.8% (inactive).
On to `COc1cc(/C=C/C(=O)c2c(C)nc3ccccc3c2C)ccc1OCCCN1CCN(C(=O)c2ccco2)CC1`, for which the growth is 74.7% (inactive).
Still for that read-out and setting: the result for `COc1ccc(CCNC(=S)NN)cc1OC` reads 92.1% (inactive); that for `CN(C)C(=S)SC(=S)N(C)C`, 103% (inactive) and 93.8% (inactive); that for `CCOc1ccc(N(C)c2ccc(/C=C/C3=[N+](C)c4ccccc4C3(C)C)cc2)cc1`, -43.5% (active).
Consider `O=C1NCC(Nc2ccc(Br)cc2Cl)C(=O)N1` (stereo not given), for which the growth was 108% (inactive).
As to `Fc1ccc2nc(-c3cc(-c4ccc5c(c4)OCO5)n[nH]3)[nH]c2c1`, the growth is 13.9% (inactive).
`CC(C)c1cc(N=O)cc(C(C)C)c1O`: the growth is 93% (inactive).
The same measure, in the same setting: the result for `COc1ccc(-n2nnc(C(=O)O)c2-c2cc(OC)c(OC)c(OC)c2)cc1` reads 98.8% (inactive); that for `Fc1ccc(CNc2cccc3[nH]c(C(F)(F)F)nc23)cc1`, 55% (inactive).
As to `COc1ccc(-c2nc3ncccn3c2-c2nnc(-c3ccc(F)cc3)o2)cc1`, the growth was 91.1% (inactive).
As to `CC(=O)c1ccc(NCC(=O)Nc2ccccn2)cc1`, the growth was 109% (inactive).
Consider `CCS(=O)(=O)c1cc(=O)[nH]c(=O)[nH]1`, for which the growth is 117% (inactive).
In the case of `CCOc1ccc(C(=O)Cc2ccccc2)cc1`, the growth was 97.4% (inactive).
Take `CC(C)(C)CC(C)(C)c1ccc(OCCO)cc1`: the growth was 91.5% (inactive).
As for `C=C[C@@H]1C[C@@H]2Cc3cc(Cl)ccc3N1O2`, the growth is 13.8% (inactive).
Consider `Nc1ccc(O)c(C(=O)O)c1`, for which the growth is 89.4% (inactive) and 104% (inactive) and 106% (inactive).
In the case of `CC(=O)CC(c1ccc([N+](=O)[O-])cc1)c1c(O)c2ccccc2oc1=O` (stereo not given), the growth was 97% (inactive).
For the molecule `CS(=O)(=O)Nc1cc(-c2ccc3ncnc(Nc4c(Cl)ccc5c4OCO5)c3c2)cnc1Cl`, the growth is -4.02% (active).
For the molecule `Cc1cc(N2CCCC2)nc(N(CCCNc2ccnc3cc(Cl)ccc23)Cc2ccc3c(c2)OCO3)n1`, the growth is -62.9% (active).

The same assay, now with this note: 100 µM.
With `CC(=O)/C=C/c1ccc(N(CCO)Cc2ccc(C(C)(C)C)cc2)cc1`, the growth was -55.3% (active).
